Assay results: PubChem BioAssay AID1851 (National Center for Advancing Translational Sciences (NCATS), 2009)
Values joined by “and” are separate entries in the source; they are usually repeats but may differ in a detail not shown here. Equal values may be shown once. Screen size: about 16,000 compounds; about 5,800 (36%) were called active. About 23% were inconclusive and are not listed. Calls come from the whole dose curve; as a rule, active = well fitted curve in the direction sought with a large enough effect; inconclusive = small, poorly fitted or top-dose-only effect, or effect the other way; inactive = no such curve, though single readings can be large or run the other way. Some of the results follow.

What follows are compounds tested against Cytochrome P450 2C19 (Homo sapiens) (UniProt P33261) (assay: Cytochrome panel assay with activity outcomes). Details: recombinant CYP, pro-luciferin dealkylation, luminescence, p450-cyp2c19; series mostly up to 57.1 µM.
Cytochrome P450 2C19 (Homo sapiens), sequence (P33261 whole entry, looked up): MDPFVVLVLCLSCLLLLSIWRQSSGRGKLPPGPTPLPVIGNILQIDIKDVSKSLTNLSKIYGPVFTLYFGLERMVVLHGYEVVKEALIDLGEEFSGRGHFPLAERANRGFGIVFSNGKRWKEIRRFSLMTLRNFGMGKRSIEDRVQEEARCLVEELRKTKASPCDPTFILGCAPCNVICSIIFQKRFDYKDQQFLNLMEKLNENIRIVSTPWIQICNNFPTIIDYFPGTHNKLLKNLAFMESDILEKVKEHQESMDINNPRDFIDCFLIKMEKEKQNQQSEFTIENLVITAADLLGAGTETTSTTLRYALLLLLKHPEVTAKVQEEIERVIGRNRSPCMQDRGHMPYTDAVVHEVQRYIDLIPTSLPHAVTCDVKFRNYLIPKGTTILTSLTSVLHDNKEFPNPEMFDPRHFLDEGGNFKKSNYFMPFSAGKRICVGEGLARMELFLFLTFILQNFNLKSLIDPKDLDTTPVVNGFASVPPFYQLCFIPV
% is set by controls: 0 for no effect and ±100 for the full control effect.

Compound | AC50 | activity, negative = inhibition
Cc1cc2nc(C3CCCN(C(=O)NCc4ccccc4)C3)[nH]c2cc1C (stereo unspecified) | 20 µM (active) | –
CCO/C([O-])=N/c1c[n+](N2CCOCC2)no1 | – | -25.7% [at 25.6 µM] (inactive)
COc1ccc2nc(NCN3C(=O)c4ccccc4C3=O)sc2c1 | 2.51 µM (active) | –
Cc1sc(=NC(=O)c2ccco2)n(C)c1-c1ccccc1 | 8.91 µM (active) | –
O=C(O)c1cc(S(=O)(=O)N2CCCCC2)ccc1F | inactive | –
CCOC(=O)C1CCN(c2c(NCc3ccc(C(=O)NCCC(C)C)cc3)c(=O)c2=O)CC1 | 3.16 µM (active) | –
O=C(CSc1nnc(CNc2ccc(F)cc2)o1)OC1CCCCC1 | 11.2 µM (active) | –
CC(C)n1nnnc1SCC(=O)NCCc1ccccc1 | 7.94 µM (active) | –
CN(C)[C@@H]1C(=O)C(C(N)=O)=C(O)[C@]2(O)C(=O)C3=C(O)c4c(O)ccc(Cl)c4[C@H](O)[C@H]3C[C@@H]12 | inactive | –
COc1ccccc1-c1nc(N(C)C)c2ccccc2n1 | inactive | –
CC(N)=O | inactive | –
C[C@@H]1C[C@@H]2[C@H]3CCC4=CC(=O)C=C[C@]4(C)[C@]3(Cl)[C@@H](O)C[C@@]2(C)[C@@]1(O)C(=O)CO | inactive | –
CC1CCN(c2ccccc2NC(=S)NC(=O)c2cccs2)CC1 | 8.91 µM (active) | –
CN(C)Cc1ccccc1-c1nccc(NCc2cccs2)n1 | inactive | –
c1ccc(CNc2ncnc3ccc(-c4ccc5c(c4)OCO5)cc23)cc1 | 3.16 µM (active) | –
CC1CCCC(n2c(=S)[nH]c3ccccc3c2=O)C1C (stereo unspecified) | 0.1 µM (active) | –

Compound | AC50 | activity, negative = inhibition
C[N+]1(C)CCC(OC(=O)C(c2ccccc2)c2ccccc2)CC1 | inactive | –
COc1ccc(C(=O)N2CCC3(CCN(C(=O)Nc4cccc(F)c4)CC3)CC2)cc1 | inactive | –
NC(N)=Nc1nc(CCN2C(=O)c3ccccc3C2=O)cs1 | 2.82 µM (active) | –
COc1cccc(Cn2c(=O)c(-c3cn(C)c4ccccc34)nc3cncnc32)c1 | inactive | –
Nc1nc(SCc2ccccc2[N+](=O)[O-])c2[nH]cnc2n1 | 1 µM (active) | –
N#Cc1ccc(CN2CCCC3(CCN(C(=O)c4cccc(F)c4)CC3)C2)cc1 | inactive | –
C/C(CCN1CCc2nc(-c3ccccc3)c(-c3ccccc3)cc2C1)=N\O[C@@H](C)c1cn([C@H](CO)Cc2ccccc2)nn1 | – | -17.8% [at 11.4 µM] (inactive) and -16.4% [at 11.4 µM] (inactive)
CS(=O)(=O)Nc1cccc(-c2nc(NCc3cccs3)c3ccccc3n2)c1 | 10 µM (active) | –
Cc1cc(N)c2ccccc2[n+]1CCCCCCCCCC[n+]1c(C)cc(N)c2ccccc21 | inactive | –
COC(=O)C1C(=O)C2=C(CC1C)NC(=O)CC2c1cccc(C)c1 (stereo unspecified) | 11.2 µM (active) | –
CN(C)c1ncc2nc(-c3cccc(C#N)c3)c(=O)n(CCC#N)c2n1 | inactive | –
O=C(N/N=C/c1c[nH]c2ccccc12)c1ccn(Cc2ccc(Cl)cc2Cl)n1 | 2 µM (active) | –
COc1ccc(OC)c(NC(=O)C(CC(=O)O)NCc2ccco2)c1 (stereo unspecified) | inactive | –
CCNC(=S)NNC(=O)Cc1ccccc1 | inactive | –
O=C(Nc1ccccc1)OCc1cc(-c2ccc(Cl)cc2)on1 | 2 µM (active) | –
